Laboratory results: PubChem BioAssay (NCATS)
Several values for one entry are separate records, joined by “and”; a condition that tells them apart may be missing. Identical values can stand only once. Records with an inconclusive call do not appear. A call without a number means that no potency is given here. Some compounds were tested as several samples or in several runs, with calls that do not always agree. Activity calls are given as the source filed them. Unless noted, calls come from the whole dose curve; as a rule, active = well fitted curve in the direction sought with a large enough effect; inconclusive = small, poorly fitted or top-dose-only effect, or another doubt; inactive = no such curve, though single readings can be large; an effect the other way counts as inactive or inconclusive.

Assays:
[1] = molecular target: Thioredoxin reductase 1, cytoplasmic (Rattus norvegicus) (UniProt O89049); experiment: qHTS Assay for Substrates of Mammalian Selenoprotein Thioredoxin Reductase 1 (TrxR1) (AID 488772);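 note: NADPH fluorescence in the first read after selenite addition and not the 8 min delta; series mostly up to about 57 µM; a drop in NADPH fluorescence below the no-compound background marks a TrxR1 substrate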
Method in brief: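 Quantitative HTS in Tris-HCl buffer at pH 7.5 with EDTA and Tween-20, using rat TrxR1, 400 uM NADPH and 400 uM selenite (final). A fall in initial NADPH fluorescence relative to background marked substrate behaviour.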

[2] = molecular target: Chromobox protein homolog 1 (Homo sapiens) (UniProt P83916); experiment: qHTS Validation Assay for Inhibitors of HP1-beta Chromodomain Interactions with Methylated Histone Tails (AID 488953); note: nearly all actives have a fitted effect of over 50% in size; note: potency is the fitted concentration of half-maximal effect
Method in brief: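 HP1-beta (50 nM) preformed 30 min with biotinylated H3(1-18)K9me3 peptide (50 nM) in PBS pH 7.4, 0.01% Tween-20. Compounds added for 30 min at room temperature. Complex disruption read by AlphaScreen with streptavidin donor/nickel chelate acceptor beads (10 ug/mL each).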

[3] = molecular target: Methanococcus maripaludis chaperonin (MmCpn) (UniProt Q6LX38); experiment: High-Throughput Screening for Modulators of Cytosolic Chaperonin Activity: MmCpn Primary Screen (AID 488978);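 note: 50 nM MmCpn enzyme hydrolysing 30 µM ATP at 37 °C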
Method in brief: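 MmCpn (50 nM final) was preincubated with compound 5 min at RT, then 30 uM ATP (final) was added and the reaction ran 10 min at 37C. ADP produced was detected by Transcreener HTRF (ex 320 nm; em 590/665 nm).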

[4] = molecular target: D(1A) dopamine receptor (Homo sapiens) (UniProt P21728); experiment: HTS Assay for Allosteric Agonists of the Human D1 Dopamine Receptor: Primary Screen for Potentiators (AID 488982); note: potency is the fitted concentration of half-maximal effect
Method in brief: (§1)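 Calcium flux in an inducible, force-coupled HEK293 Trex D1 line (overnight at 30 C): agonist mode is the 180 s kinetic read after compound; potentiator mode is the following 180 s read after dopamine at EC20.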

[5] = molecular target: D(1A) dopamine receptor (Homo sapiens) (UniProt P21728); experiment: HTS Assay for Allosteric Agonists of the Human D1 Dopamine Receptor: Primary Screen for Antagonists (AID 488983);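 note: calcium flux response to an EC80 dopamine challenge measured with no-wash dye; nearly all actives have a fitted effect of over 65% in size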; note: potency is the fitted concentration of half-maximal effect
Method in brief: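 Tetracycline-induced HEK293 T-REx D1 line, force-coupled to calcium flux, read with no-wash calcium dye. Compound added after 10 s baseline, read 180 s for agonism, then EC80 dopamine added and read a further 180 s.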

[6] = Validation screen for small molecules that induce genotoxicity in human embryonic kidney (HEK293T) cells expressing luciferase-tagged ELG1 (AID 493106)
Method in brief: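 HEK293T cells expressing luciferase-tagged ELG1, 2,000 cells/well, exposed to compound 16 hr at 37 °C, 5% CO2. Luciferase read after ONE-Glo, 30 min at room temperature; increased signal indicates genetic stress.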

[7] = Nrf2 qHTS screen for inhibitors: Validation (AID 493153; active = well fitted inhibition curve with a large enough effect in the main read-out, with a control signal flat, not every such curve was filed as active); conditions: Potency: luciferase luminescence; viability change: measured here: cytotoxicity max response
Method in brief: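 A549 cells carrying ARE-firefly luciferase reporter, 5000 cells/well in 5% FBS OPTI-MEM, treated with compound over a concentration series for 18-24 h at 37 C. Luciferase luminescence gave Nrf2 activity; CellTiter-Fluor fluorescence gave viability.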

[8] = qHTS for Inhibitors of Cell Surface uPA Generation: Validation Assay (AID 493164)
Method in brief: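 RAW 264.7 cells (4000/well) were plated overnight, then exposed for 18 h at 37 C, 5% CO2 to compounds in a 7-point 1:5 titration (2.45 nM–38.3 uM final). Intracellular ATP was read by ATP-Lite luminescence.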

[9] = molecular target: Thioredoxin reductase 1, cytoplasmic (Rattus norvegicus) (UniProt O89049); experiment: qHTS Assay for Inhibitors of Mammalian Selenoprotein Thioredoxin Reductase 1 (TrxR1) (AID 488773); conditions: Potency: inhibition; note: nearly all actives have a fitted effect of over 40% in size; note: potency is the fitted concentration of half-maximal effect
Method in brief: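 Steps: enzyme (90 nM) plus NADPH (400 uM final), 5 min at ~22 deg C; compound added, 15 min; selenite (400 uM final) added; fluorescence followed for 8 min. Concentration-response curves derived from the normalized delta values.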

[10] = molecular target: Flap endonuclease 1 (Homo sapiens) (UniProt P39748); experiment: qHTS Validation Assay for the Inhibitors of Human Flap endonuclease 1 (FEN1) (AID 488816)
Method in brief: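 Readings taken at 0 and 15 min after starting the reaction with 50 nM (final) substrate supplied the signal. Compounds had first sat with 10 nM FEN1 reagent for 15 min at room temperature. Values come from Hill-equation concentration-response fits.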

[11] = molecular target: M-phase phosphoprotein 8 (Homo sapiens) (UniProt Q99549); experiment: qHTS Validation Assay for Inhibitors for MPP8 Chromodomain Interactions with Methylated Histone Tails (AID 488949); note: nearly all actives have a fitted effect of over 55% in size; note: potency is the fitted concentration of half-maximal effect
Method in brief: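 MPP8 (50 nM) was preincubated with biotinylated H3(1-18)K9me3 peptide (50 nM) in PBS pH 7.4, 0.01% Tween-20 for 30 min at room temperature, then with compounds for 30 min; binding was detected by AlphaScreen.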

[12] = molecular target: Transient receptor potential cation channel subfamily V member 1 (Homo sapiens) (UniProt Q8NER1); experiment: HTS Assay for Compounds that Act as Enhancers of the Vanilloid Receptor 1 (AID 488979)
Method in brief: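 Calcium influx kinetics via Fluo-8 (480/520 nm) in TRPV1-expressing cells, 2000/well cultured overnight at 35.5C. Compound-alone read 3 min (agonist phase), followed by EC20 capsaicin challenge for 2 min (enhancer phase).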

[13] = molecular target: Thyrotropin receptor (Homo sapiens) (UniProt P16473); experiment: qHTS Assay for Antagonists of the Thyroid Stimulating Hormone Receptor (AID 488980); note: series mostly up to about 58 µM
Method in brief: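 HEK293 cells transfected with human TSHR, suspended in HEPES-buffered HBSS with 70 uM RO 20-1724, were treated with compounds plus TSH at EC80 (4 nM final). cAMP was measured by competitive HTRF (cryptate anti-cAMP antibody, cAMP-d2 acceptor).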

[14] = molecular target: ATPase family AAA domain-containing protein 5 (Homo sapiens) (UniProt Q96QE3); experiment: Validation screen for small molecules that inhibit ELG1-dependent DNA repair in human embryonic kidney (HEK293T) cells expressing luciferase-tagged ELG1 (AID 493107); note: nearly all actives have a fitted effect of over 70% in size; note: potency is the fitted concentration of half-maximal effect
Method in brief: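 HEK293T cells expressing luciferase-tagged ELG1, 2,000 per well, treated with 5-fluorouridine plus compound for 16 h at 37 C. ONE-Glo luminescence after 30 min at room temperature reports ELG1 reporter level.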

[15] = molecular target: Thyrotropin-releasing hormone receptor (Homo sapiens) (UniProt P34981); experiment: qHTS for Small Molecule Agonists and Allosteric Enhancers of Human TRH Receptor: Validation Screen for Agonists (AID 493127;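 active = calcium activation more than 3 SD above the typical response in the agonist read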); conditions: TRH receptor agonist cell assay; at 2 µM; stronger effect = higher value
Method in brief: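 TRHR cells loaded with fluo-8 calcium dye; FDSS kinetic fluorescence (Ex 480/Em 530) read at 1 s/cycle after 23 nL compound addition. Agonist-mode calcium response recorded before the 10 nM TRH (EC20) addition.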

[16] = molecular target: Galactokinase (Homo sapiens) (UniProt P51570); experiment: qHTS Validation Assay for Inhibitors of Human Galactokinase (GALK) (AID 493189)
Method in brief: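 GALK (5 nM) with 35 uM ATP and 100 uM galactose in HEPES pH8.0, MgCl2, NaCl, DTT, BSA; 1 h at room temperature. Residual ATP read by Kinase-Glo Plus luminescence after 10 min.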

[17] = molecular target: D(1A) dopamine receptor (Homo sapiens) (UniProt P21728); experiment: HTS Assay for Allosteric Agonists of the Human D1 Dopamine Receptor: Primary Screen for Agonists (AID 488981)
Method in brief: as §1

[18] = molecular target: ATP-dependent 6-phosphofructokinase (Trypanosoma brucei brucei) (UniProt O15648); experiment: qHTS Assay to Find Inhibitors of T. brucei phosphofructokinase: hit validation (AID 492961);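 note: luminescence reports ADP formed as PFK phosphorylates fructose-6-phosphate with ATP; series mostly up to about 51 µM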
Method in brief: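 Measures ADP output of PFK (1.25 nM) at 0.1 mM ATP, 0.5 mM F6P, pH 8.0 TEA buffer with 5 mM MgCl2. No-enzyme wells define full inhibition; uninhibited enzyme wells define zero.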

Sequence of M-phase phosphoprotein 8 (Homo sapiens) (Q99549 whole entry, looked up): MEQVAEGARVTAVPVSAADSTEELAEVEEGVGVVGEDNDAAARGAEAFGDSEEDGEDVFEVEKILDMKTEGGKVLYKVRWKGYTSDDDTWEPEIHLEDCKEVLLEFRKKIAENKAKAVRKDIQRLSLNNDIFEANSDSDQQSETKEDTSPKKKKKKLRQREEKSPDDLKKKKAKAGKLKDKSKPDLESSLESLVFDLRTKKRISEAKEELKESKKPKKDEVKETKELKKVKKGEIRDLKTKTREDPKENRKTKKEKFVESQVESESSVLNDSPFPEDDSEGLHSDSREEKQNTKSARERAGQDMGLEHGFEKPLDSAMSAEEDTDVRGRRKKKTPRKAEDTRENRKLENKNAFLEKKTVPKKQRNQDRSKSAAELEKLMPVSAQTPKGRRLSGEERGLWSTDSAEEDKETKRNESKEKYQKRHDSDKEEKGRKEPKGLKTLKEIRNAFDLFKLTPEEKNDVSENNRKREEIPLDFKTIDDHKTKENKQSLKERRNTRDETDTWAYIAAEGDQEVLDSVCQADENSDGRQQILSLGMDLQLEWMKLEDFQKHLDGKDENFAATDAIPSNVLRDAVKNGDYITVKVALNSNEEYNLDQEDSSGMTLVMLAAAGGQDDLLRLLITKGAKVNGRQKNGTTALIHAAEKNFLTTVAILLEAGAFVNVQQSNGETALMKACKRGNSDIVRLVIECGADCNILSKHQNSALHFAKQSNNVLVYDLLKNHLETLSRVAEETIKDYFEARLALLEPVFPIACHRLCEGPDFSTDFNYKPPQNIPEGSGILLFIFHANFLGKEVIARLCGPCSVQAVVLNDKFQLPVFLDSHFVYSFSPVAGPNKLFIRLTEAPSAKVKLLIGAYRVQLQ
Sequence of D(1A) dopamine receptor (Homo sapiens) (P21728 whole entry, looked up): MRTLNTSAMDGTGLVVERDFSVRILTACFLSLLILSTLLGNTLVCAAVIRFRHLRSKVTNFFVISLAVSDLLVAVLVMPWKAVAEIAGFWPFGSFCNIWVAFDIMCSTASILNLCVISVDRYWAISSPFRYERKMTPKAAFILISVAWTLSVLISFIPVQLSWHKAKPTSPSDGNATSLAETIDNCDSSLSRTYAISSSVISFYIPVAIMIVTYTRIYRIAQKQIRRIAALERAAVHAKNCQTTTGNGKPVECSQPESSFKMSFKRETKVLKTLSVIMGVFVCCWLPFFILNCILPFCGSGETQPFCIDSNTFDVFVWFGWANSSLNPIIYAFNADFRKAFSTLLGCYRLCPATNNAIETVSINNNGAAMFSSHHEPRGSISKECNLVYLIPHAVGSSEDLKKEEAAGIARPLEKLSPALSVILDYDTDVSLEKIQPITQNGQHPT
Sequence of Thyrotropin receptor (Homo sapiens) (P16473 whole entry, looked up): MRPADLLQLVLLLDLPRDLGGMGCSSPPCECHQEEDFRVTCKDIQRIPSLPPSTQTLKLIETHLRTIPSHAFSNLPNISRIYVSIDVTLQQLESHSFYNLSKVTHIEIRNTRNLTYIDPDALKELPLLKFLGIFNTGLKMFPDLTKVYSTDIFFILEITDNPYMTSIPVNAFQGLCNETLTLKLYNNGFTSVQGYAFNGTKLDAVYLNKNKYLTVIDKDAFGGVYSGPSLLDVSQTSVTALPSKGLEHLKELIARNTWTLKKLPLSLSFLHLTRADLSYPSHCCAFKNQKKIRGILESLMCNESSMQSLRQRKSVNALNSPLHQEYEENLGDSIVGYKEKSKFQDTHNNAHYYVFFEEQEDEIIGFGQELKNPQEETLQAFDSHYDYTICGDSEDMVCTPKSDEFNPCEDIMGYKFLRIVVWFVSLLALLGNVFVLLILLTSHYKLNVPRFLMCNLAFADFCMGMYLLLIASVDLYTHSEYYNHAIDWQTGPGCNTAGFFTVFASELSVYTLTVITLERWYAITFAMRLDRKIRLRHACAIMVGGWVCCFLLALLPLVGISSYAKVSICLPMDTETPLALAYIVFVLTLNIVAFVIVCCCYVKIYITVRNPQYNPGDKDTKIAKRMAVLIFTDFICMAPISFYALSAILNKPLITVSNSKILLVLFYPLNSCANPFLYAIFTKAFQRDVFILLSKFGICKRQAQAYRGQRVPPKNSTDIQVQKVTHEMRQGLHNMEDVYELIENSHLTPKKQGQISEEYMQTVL
Sequence of Chromobox protein homolog 1 (Homo sapiens) (P83916 whole entry, looked up): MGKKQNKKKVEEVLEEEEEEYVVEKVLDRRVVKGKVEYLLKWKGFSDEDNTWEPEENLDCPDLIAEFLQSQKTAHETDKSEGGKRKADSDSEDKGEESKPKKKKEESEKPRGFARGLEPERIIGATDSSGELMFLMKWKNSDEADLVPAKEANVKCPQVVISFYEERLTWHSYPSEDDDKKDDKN
Sequence of Thioredoxin reductase 1, cytoplasmic (Rattus norvegicus) (O89049 whole entry, looked up): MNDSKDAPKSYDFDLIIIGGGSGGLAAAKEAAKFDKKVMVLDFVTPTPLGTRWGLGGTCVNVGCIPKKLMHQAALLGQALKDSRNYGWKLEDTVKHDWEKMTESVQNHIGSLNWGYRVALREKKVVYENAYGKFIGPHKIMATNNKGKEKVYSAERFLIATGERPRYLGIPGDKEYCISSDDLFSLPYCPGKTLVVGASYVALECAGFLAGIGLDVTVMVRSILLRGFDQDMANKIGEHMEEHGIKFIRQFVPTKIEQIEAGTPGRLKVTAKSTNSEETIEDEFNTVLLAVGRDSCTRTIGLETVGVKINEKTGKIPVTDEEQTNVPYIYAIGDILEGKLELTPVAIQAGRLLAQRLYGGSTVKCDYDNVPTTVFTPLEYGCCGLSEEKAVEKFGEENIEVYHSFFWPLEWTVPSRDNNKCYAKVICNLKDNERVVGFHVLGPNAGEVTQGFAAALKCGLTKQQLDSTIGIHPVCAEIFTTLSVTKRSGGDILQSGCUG
Sequence of Flap endonuclease 1 (Homo sapiens) (P39748 whole entry, looked up): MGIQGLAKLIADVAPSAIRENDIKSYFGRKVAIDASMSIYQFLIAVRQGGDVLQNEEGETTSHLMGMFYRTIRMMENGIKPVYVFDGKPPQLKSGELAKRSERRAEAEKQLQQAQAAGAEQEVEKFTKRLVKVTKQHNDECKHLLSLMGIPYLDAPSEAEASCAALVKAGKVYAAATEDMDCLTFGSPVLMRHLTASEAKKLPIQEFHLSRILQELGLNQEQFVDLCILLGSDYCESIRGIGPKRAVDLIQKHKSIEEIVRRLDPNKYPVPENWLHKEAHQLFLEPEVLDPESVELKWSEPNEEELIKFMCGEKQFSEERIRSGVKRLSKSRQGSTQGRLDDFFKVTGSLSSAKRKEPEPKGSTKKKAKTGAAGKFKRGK
Sequence of Galactokinase (Homo sapiens) (P51570 whole entry, looked up): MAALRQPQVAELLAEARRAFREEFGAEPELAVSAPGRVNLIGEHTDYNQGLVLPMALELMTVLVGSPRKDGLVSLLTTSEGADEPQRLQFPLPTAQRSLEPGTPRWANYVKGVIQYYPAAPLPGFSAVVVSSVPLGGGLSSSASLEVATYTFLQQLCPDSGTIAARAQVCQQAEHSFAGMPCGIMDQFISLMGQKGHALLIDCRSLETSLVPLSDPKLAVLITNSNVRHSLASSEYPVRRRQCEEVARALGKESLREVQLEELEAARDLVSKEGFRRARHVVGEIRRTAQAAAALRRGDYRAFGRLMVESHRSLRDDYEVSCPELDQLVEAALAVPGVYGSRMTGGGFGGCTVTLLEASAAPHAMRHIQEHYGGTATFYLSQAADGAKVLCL
Sequence of Thyrotropin-releasing hormone receptor (Homo sapiens) (P34981 whole entry, looked up): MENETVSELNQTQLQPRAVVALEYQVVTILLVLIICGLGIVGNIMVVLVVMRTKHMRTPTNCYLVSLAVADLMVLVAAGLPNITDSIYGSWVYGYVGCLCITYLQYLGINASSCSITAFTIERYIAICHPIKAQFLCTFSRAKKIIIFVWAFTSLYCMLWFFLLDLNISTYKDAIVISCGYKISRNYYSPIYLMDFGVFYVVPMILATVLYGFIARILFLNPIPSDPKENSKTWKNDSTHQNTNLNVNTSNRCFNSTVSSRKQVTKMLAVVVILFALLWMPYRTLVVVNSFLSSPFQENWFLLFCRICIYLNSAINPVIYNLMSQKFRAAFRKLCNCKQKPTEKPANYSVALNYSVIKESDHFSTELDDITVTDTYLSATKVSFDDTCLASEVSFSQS
Sequence of Methanococcus maripaludis chaperonin (MmCpn) (Q6LX38 1-543): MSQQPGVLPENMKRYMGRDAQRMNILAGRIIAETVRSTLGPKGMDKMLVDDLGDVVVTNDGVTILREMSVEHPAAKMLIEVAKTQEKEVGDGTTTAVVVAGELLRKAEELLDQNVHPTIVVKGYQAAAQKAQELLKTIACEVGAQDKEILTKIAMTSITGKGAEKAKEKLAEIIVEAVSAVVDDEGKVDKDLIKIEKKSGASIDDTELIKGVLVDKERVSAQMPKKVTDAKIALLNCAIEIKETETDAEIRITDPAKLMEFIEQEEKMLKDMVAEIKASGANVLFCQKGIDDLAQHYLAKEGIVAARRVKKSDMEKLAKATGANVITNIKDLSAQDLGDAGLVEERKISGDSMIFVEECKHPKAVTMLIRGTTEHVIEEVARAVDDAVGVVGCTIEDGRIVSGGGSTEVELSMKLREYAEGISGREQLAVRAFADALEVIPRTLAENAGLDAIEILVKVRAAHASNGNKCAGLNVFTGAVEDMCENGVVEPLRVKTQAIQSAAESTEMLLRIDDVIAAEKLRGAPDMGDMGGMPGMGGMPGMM
Sequence of ATP-dependent 6-phosphofructokinase (Trypanosoma brucei brucei) (O15648 whole entry, looked up): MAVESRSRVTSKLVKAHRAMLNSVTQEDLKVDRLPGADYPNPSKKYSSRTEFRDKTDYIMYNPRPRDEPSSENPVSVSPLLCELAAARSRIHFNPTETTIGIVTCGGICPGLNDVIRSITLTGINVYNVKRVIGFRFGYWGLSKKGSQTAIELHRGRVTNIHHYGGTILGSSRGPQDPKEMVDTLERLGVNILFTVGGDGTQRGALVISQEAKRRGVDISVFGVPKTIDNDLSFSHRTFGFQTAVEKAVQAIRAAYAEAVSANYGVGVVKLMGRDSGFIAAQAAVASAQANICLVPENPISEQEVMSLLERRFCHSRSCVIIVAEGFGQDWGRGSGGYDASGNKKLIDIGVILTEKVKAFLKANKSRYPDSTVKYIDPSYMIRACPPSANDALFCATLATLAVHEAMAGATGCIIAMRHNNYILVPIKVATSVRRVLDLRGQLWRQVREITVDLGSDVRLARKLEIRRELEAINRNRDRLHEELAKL

| SMILES | Potency [1] | Potency [2] | outcome [3] | Potency [4] | Potency [5] | Potency [6] | Potency [7] | viability change [7] | outcome [8] | Potency [9] | Potency [10] | Potency [11] | outcome [12] | outcome [13] | Potency [14] | activation [15] | Potency [16] | Potency [17] | outcome [18] |
| --- | --- | --- | --- | --- | --- | --- | --- | --- | --- | --- | --- | --- | --- | --- | --- | --- | --- | --- | --- |
| C=C[C@H]1CN2CC[C@@H]1C[C@@H]2[C@@H](O)c1ccnc2ccc(OC)cc12 | inactive | inactive | inactive | inactive | inactive | inactive | inactive | -1.39% | inactive |  |  |  |  |  |  |  |  |  |  |
| C[C@@H](NC(=O)/C(C#N)=C/c1ccc(O)c(O)c1)c1ccccc1 |  | 8.91 µM (active) | inactive |  | inactive | inactive |  |  | inactive | inactive | inactive | 10 µM (active) | inactive | inactive | inactive | 0.938% (inactive) | inactive |  |  |
| CC[C@@H](C)[C@H]1O[C@]2(CC[C@H]1C)C[C@@H]1C[C@@H](CC=C(C)[C@@H](O[C@H]3C[C@H](OC)[C@@H](O[C@H]4C[C@H](OC)[C@@H](O)[C@H](C)O4)[C@H](C)O3)[C@@H](C)C=CC=C3CO[C@@H]4[C@H](O)C(C)=C[C@@H](C(=O)O1)[C@]34O)O2 |  | inactive | inactive | 2.06 µM (active) | inactive | inactive |  |  | inactive | inactive | inactive | inactive |  |  |  |  |  | inactive |  |
| CC(C)NC[C@@H](O)c1ccc(O)c(O)c1 | inactive |  | inactive | inactive | inactive | inactive | inactive | 0.444% | inactive |  | inactive | inactive |  |  |  |  |  | inactive |  |
| CN1C2CC(OC(=O)[C@H](CO)c3ccccc3)CC1C1OC12 (some centres undefined) |  | inactive | inactive | inactive | inactive | inactive | inactive | -8.53% | inactive | inactive |  |  |  |  | inactive |  |  | inactive |  |
| O=[N+]([O-])c1ccc(CSc2ncnc3c2ncn3[C@@H]2O[C@H](CO)[C@@H](O)[C@H]2O)cc1 | inactive | inactive |  |  | inactive | inactive |  |  | inactive | inactive |  | inactive |  |  |  |  |  |  |  |
| N#C/C(=C\c1ccc(O)c(O)c1)C(=O)NCc1ccccc1 | inactive | 10 µM (active) | inactive |  | inactive | inactive | inactive | -19.8% | inactive |  | inactive |  | inactive | inactive |  | 1.31% (inactive) | inactive | inactive |  |
| Nc1ncnc2c1ncn2[C@@H]1O[C@H](COP(=O)(O)CP(=O)(O)OP(=O)(O)O)[C@@H](O)[C@H]1O | inactive | inactive |  | inactive | inactive | inactive | inactive | -5.53% | inactive | inactive |  |  |  |  | inactive |  |  |  |  |
| CCC1C(=O)OCC1Cc1cncn1C (centres undefined) | inactive | inactive | inactive | inactive | inactive | inactive | inactive | 6.63% and 6.13% | inactive |  |  |  |  |  | inactive |  |  | inactive | inactive |
| Oc1cc2c(cc1O)CN(C(=S)NCCc1ccc(Cl)cc1)CCC2 | inactive | 44.7 µM (active) | inactive | inactive | 2 µM (active) | inactive | inactive | -1.93% | inactive |  | inactive | 39.8 µM (active) and inactive | inactive | inactive |  | 2.62% (inactive) | inactive | inactive |  |
| CCCn1c(=O)c2[nH]c(-c3ccc(OCC(=O)NCCN)cc3)nc2n(CCC)c1=O | inactive |  |  | inactive | inactive | inactive | inactive | 10.5% | inactive | inactive |  | inactive | inactive | inactive |  | 0.688% (inactive) | inactive | inactive |  |
| C=CC(C)=C[C@@]1(C)SC(=O)C(C)=C1O | inactive |  | inactive | inactive | inactive | inactive | inactive | 1.42% | inactive | inactive |  | inactive |  |  | inactive |  |  | inactive |  |
| C=CC(=O)c1ccc(CCCCCC)cc1 | inactive |  | inactive |  |  | inactive | inactive | -13% | inactive | 15 µM (active) |  | inactive |  |  |  |  |  | inactive |  |
| N#C/C(=C\c1ccc(-c2cc(Cl)ccc2Cl)o1)C(=O)Nc1cccc2ncccc12 | inactive | inactive | inactive | inactive | inactive | inactive |  |  | inactive |  | inactive | inactive |  |  | 16.4 µM (active) |  |  |  |  |
| Nc1nc(SCc2ccc([N+](=O)[O-])cc2)c2ncn([C@@H]3O[C@H](CO)[C@@H](O)[C@H]3O)c2n1 |  | inactive |  | inactive | inactive | inactive | inactive | 12.2% | inactive | inactive |  | inactive |  |  |  |  |  |  |  |
| N.N.N.N.N.N.N.N.N.N.N.N.N.N.O.O.[Ru+4].[Ru+5].[Ru+5] |  | 4.47 µM (active) |  | inactive | inactive | inactive |  |  | inactive |  |  | 8.44 µM (active) |  |  |  |  |  |  |  |
| CC(C)CC(NP(=O)(O)O[C@@H]1O[C@@H](C)[C@H](O)[C@@H](O)[C@H]1O)C(=O)NC(Cc1c[nH]c2ccccc12)C(=O)O (some centres undefined) | inactive | inactive | inactive |  | inactive | inactive | inactive | -0.0491% | inactive | inactive |  |  |  |  | inactive |  |  | inactive |  |
| CO/N=C(\C(=O)N[C@@H]1C(=O)N2C(C(=O)O)=C(COC(C)=O)CS[C@H]12)c1csc(N)n1 |  | 50.1 µM (active) |  | inactive | inactive | inactive | inactive | -5.9% | inactive |  | inactive | inactive |  |  | inactive |  |  | inactive |  |
| C[N+]1(C)C2CC(OC(=O)[C@H](CO)c3ccccc3)CC1C1OC12 (some centres undefined) | inactive |  | inactive | inactive | inactive | inactive | inactive | 3.14% and -2.67% | inactive | inactive |  |  |  |  |  |  |  |  |  |
